# This is a sample that favours compounds with a hit; in the whole collection about 3.5% have one here.
# RE007 growth inh – qHTS Assay for Inhibitors of the HIV-1 protein Vpr; AID 651644, 2012; 0.21% of 360,000 active; S. pombe RE007 Vpr strain, BacTiter-Glo ATP luminescence, 24 h; Potency, µM (series often up to 92.2 µM), for the others: at the top dose activity change, negative = less growth, hits mostly inhibitors; active = well fitted falling curve with a large enough effect; inconclusive = small, poorly fitted or top-dose-only effect; inactive = no such curve, though single readings can be large or run the other way; note: % is set by controls: 0 for no effect and ±100 for the full control effect; nearly all actives have a fitted effect of over 50% in size
#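 Fission yeast RE007 carrying one integrated HIV-1 vpr copy, seeded at OD 0.01 in PMG+AL medium with 23 nL pinned compound. Grown 24 h at 30 degrees; viability read by BacTiter-Glo luminescence after 5 min.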
# Giardia FBPA inh – qHTS Assay for Inhibitors of Fructose-1,6-bisphosphate Aldolase from Giardia Lamblia. A8B2U2. purified Giardia FBPA. Potency, µM (top dose mostly 59.6 µM), for inactives: at the highest dose activity, negative = inhibition, usual class: inhibitors. 0.71% of 290,000 active. AID 2451, 2010; note: % is set by controls: 0 for no effect and ±100 for the full control effect; nearly all actives have a fitted effect of over 55% in size
#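 40 nM FBPA preincubated 10 min at RT with compound (up to 57.5 uM final), then substrate plus GAPDH/TPI/NAD/arsenate coupling and diaphorase/resazurin added. Fluorescence read after 20 min at RT, 525/598 nm.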
# LmPK inh – qHTS Assay for Inhibitors of Leishmania Mexicana Pyruvate Kinase (LmPK); purified LmPK, Kinase-Glo ATP luminescence, 1 h; Potency, µM (series often up to 57.5 µM), inactives show at the highest dose activity change, negative = inhibition, usual class: inhibitors; 0.37% of 290,000 active; note: % is set by controls: 0 for no effect and ±100 for the full control effect
# Target sequence (Q27686 whole entry, looked up): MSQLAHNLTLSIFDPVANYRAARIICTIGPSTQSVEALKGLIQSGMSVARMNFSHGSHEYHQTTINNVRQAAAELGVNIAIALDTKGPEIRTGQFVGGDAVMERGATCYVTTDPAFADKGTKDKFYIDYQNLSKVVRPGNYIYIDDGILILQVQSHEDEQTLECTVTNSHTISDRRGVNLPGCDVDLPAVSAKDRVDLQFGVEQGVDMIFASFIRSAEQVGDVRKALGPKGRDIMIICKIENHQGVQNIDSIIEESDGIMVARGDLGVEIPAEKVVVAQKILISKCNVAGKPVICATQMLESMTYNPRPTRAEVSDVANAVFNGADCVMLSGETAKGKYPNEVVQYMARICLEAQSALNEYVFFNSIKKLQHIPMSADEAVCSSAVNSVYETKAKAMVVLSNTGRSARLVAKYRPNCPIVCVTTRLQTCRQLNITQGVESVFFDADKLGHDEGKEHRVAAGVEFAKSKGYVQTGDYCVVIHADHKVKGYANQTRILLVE
#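 ATP generated from ADP (0.1 mM) and PEP (0.5 mM) by 0.1 nM LmPK over 1 h at room temperature (pH 7.2 imidazole buffer) was detected by coupled luciferase luminescence. Values were normalized to uninhibited and no-enzyme wells.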
# NS1 inh – qHTS Assay for Inhibitors of Influenza NS1 Protein Function | 0.4% of 270,000 active | Potency, µM (top dose mostly 46.1 µM), for the others: at the top dose activity, positive = more growth; calls by dose curve; note: actives are rising curves; nearly all actives have a fitted effect of over 50% in size
#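 S. cerevisiae expressing influenza A NS1, grown in glucose, washed, then diluted 1:100 into pH 6.0 -URA galactose medium with 23 nl compound. Growth recovery read as OD600; NS1-free strain serves as control.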
# TbPYK inhibitor – qHTS of Trypanosoma Brucei Inhibitors; TbPYK enzyme, Kinase-Glo Plus ATP luminescence, 45 min; Potency, µM (titrated, usually from 76.8 µM), without a hit: at the top dose activity, negative = inhibition, actives largely listed as inhibitors; AID 624173, 2012; 0.12% of 410,000 active; pyruvate kinase (Trypanosoma brucei), Q57TT1; note: % is set by controls: 0 for no effect and ±100 for the full control effect; nearly all actives have a fitted effect of over 50% in size
#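 In this concentration-response screen, enzyme-free wells defined baseline while DMSO plates tracked drift. Each reaction combined TbPYK, substrate, compound and 130 uM ADP for 45 min at room temperature. Kinase-Glo Plus luminescence gave the signal.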
# Sm TGR block – qHTS Assay for the Inhibitors of Schistosoma Mansoni Peroxiredoxins; Schistosoma mansoni thioredoxin glutathione reductase (TGR), Q962Y6; purified TGR, DTNB reduction, TNB absorbance 405 nm; Potency, µM (series often up to 114 µM), for the others: top-dose activity change, negative = inhibition, most hits filed as inhibitors; 3% of 360,000 active; AID 485364, 2010; note: % is set by controls: 0 for no effect and ±100 for the full control effect; nearly all actives have a fitted effect of over 60% in size
#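 First, TGR (20 nM dispensed) and NADPH were mixed with compound. Second, a 15 min room-temperature incubation followed. Third, further NADPH and then DTNB were added to start the reaction. Finally, TNB absorbance was monitored kinetically.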
# * hit, by the source's call; ? = inconclusive; / = not tested or not shown; [ ] = remark or other dose. Unless noted, calls come from the whole dose curve; as a rule, active = well fitted curve in the direction sought with a large enough effect; inconclusive = small, poorly fitted or top-dose-only effect, or another doubt; inactive = no such curve, though single readings can be large; an effect the other way counts as inactive or inconclusive. Potency is the fitted concentration of half-maximal effect.
SMILES,RE007 growth inh,Giardia FBPA inh,LmPK inh,NS1 inh,TbPYK inhibitor,Sm TGR block
COC(=O)CS(=O)(=O)c1nnc([C@H](Cc2ccccc2)NC(=O)OC(C)(C)C)o1,-22%,3%,1%,-139%,-21%,1.4µM*
O=C(NCc1ccco1)[C@@H]1CSC2c3ccccc3C(=O)N21 (stereo partly drawn),-2%,-7%,13%,23%,-14%,32µM*
O=C(CSc1nc2ccccc2nc1Cc1ccc(Cl)cc1)N1CCCCC1,/,/,/,/,2%[15.4 µM],0%
CCOC(=O)c1c(C)n(C(=O)c2ccco2)c(=O)n1C(=O)c1ccco1,1%,-11%,-5%,-8%,1%,35µM*
CCOC(=O)c1sc(N2C(=O)C(O)=C(C(=O)c3ccco3)C2c2ccc(C)o2)nc1C (stereo not drawn),-12%,-30%,6%,14%,0%,7.9µM*
CCOC(=O)C1=C(C)N=c2s/c(=C\c3ccncc3)c(=O)n2C1c1ccc2c(c1)OCO2 (stereo not drawn),6%,-14%,1%,-112%,-12%,-14%
CCOc1ccc(OCC)c(NC(=O)c2cnc3c(-c4ccccc4)c(C)nn3c2C)c1,/,/,/,/,0%,-3%
CCOc1ccccc1NC(=O)Nc1cc2c(cc1N1CCCCC1)n(CC)c(=O)n2CC,/,/,/,/,-10%,-12%
NC(=O)CSc1nc2scc(-c3ccco3)c2c(=O)n1-c1ccccc1,8%,-13%,?,10%,?,?
CC(C)(C)C1CCc2c(sc(NC(=O)Cn3nnc(-c4cccc(C(F)(F)F)c4)n3)c2C#N)C1 (stereo not drawn),/,/,/,/,9%,-6%
Cc1ccc(CNS(=O)(=O)c2cc3c(cc2Cl)NC(=O)CO3)o1,/,/,/,/,5%[15.4 µM],32µM*
Cc1sc2ccccc2[n+]1CCC(C)S(=O)(=O)[O-] (stereo not drawn),-11%,-10%,2%,-1%,-11%,2µM*
COc1ccc(NC2=C(c3ccccc3)C(=O)c3ccccc32)cc1Cl,/,/,/,/,3%,-4%
CCCCCCCC/C=C\CCCCCCCC(=O)OC[C@@H](O)COP(=O)(O)O,/,4%,/,/,/,/
CCN1CCN(C(c2ccccc2)c2c(O)cc(C)n(CCOC)c2=O)CC1 (stereo not drawn),/,/,/,/,3%,4µM*
COc1cccc(NC(=S)NCCC(c2ccccc2)c2ccccc2)c1,22%,4%,-1%,11%,-1%,39%
CCOC(=O)c1csc(-c2sccc2Br)n1,?,-6%,16µM*,-9%,-22%,10%
CCc1nn2c(=O)c(S(=O)(=O)Nc3ccc(C)cc3C)c(C)nc2s1,/,/,/,/,10%,-6%
O=C(CCl)N1N=C(c2cccs2)CC1c1ccco1 (stereo not drawn),26%,4%,5%,-2%,-1%,2.5µM*
COc1cccc(C(=O)Nc2ccc3nc(SCCOc4ccccc4)sc3c2)c1,/,/,/,/,1%,-15%
CCN(CC)C(=O)c1cc([N+](=O)[O-])cc2c1-c1ccc([N+](=O)[O-])cc1C2=C(C#N)C#N,-3%,7.1µM*,-1%,4%,-1%,4µM*
COc1cccc(Nc2nc(-c3ccccc3)c3cc(C)ccc3n2)c1,/,/,/,/,4%,14%
COC(=O)C1=C(CS(=O)(=O)c2ccc(C)cc2C)NC(=O)NC1c1ccc(C)cc1 (stereo not drawn),/,/,/,/,1%,-25%
CC(=O)N1CCN(S(=O)(=O)c2cccc(C(=O)N(C)Cc3ccc(C)o3)c2)CC1,5%,/,/,/,-19%,40µM*
Cc1ccc2cc(CN(CC3CCCO3)C(=S)NCc3ccco3)c(=O)[nH]c2c1C (stereo not drawn),4%,-7%,-3%,-13%,-15%,-19%
SMILES,RE007 growth inh,Giardia FBPA inh,LmPK inh,NS1 inh,TbPYK inhibitor,Sm TGR block
COc1ccccc1-c1nnc(C2CCN(S(=O)(=O)c3ccc(CC(C)C)cc3)CC2)o1,/,/,/,/,-3%,4%
CN(C)CCCN1C(=O)c2cccc3c([N+](=O)[O-])ccc(c23)C1=O,/,-20%,-4%,-25%,-8%,28µM*
CC1CCC/C=C/C(=O)c2c(O)cc(O)cc2CC(=O)O1 (stereo not drawn),4%,?,0%,0%,-3%,7.9µM*
N#C/C(=C/c1ccc(N2CCOCC2)o1)c1ccc(Cl)cc1,?,?,-1%,-52%,?,1µM*
Cc1ccc(NC(=O)c2cc(S(=O)(=O)N3CCCC(C)C3)cn2C)c(Br)c1 (stereo not drawn),/,/,/,/,-8%,0%
Cc1ccc2nc(Cl)c3nnnn3c2c1,25µM*,11%,-4%,/,0%,1.4µM*
CCNc1oc(COc2ccccc2F)nc1C#N,15%,0%,0%,-11%,2%,56µM*
CC(C)Oc1ccc(CNC(=O)CCn2c(=O)c3cccn3c3ccc(F)cc32)cc1,/,/,/,/,4%,-1%
COc1cc(C=C2C(=O)OC(c3ccccc3)OC2=O)cc(Br)c1O (stereo not drawn),-28%,-7%,7%,/,4%,-33%
O=C(/C=C/c1ccco1)Nc1scc(-c2ccccc2)c1C(=O)O,?,?,-19%,-46%,-16%,8.9µM*
CC1CCN(S(=O)(=O)c2cn(CC(=O)Nc3ccc(F)c(Cl)c3)c(=O)c3ccccc23)CC1,/,/,/,/,-8%,40%
Cc1ccc(-n2nc3c(c2NC(=O)c2ccco2)CS(=O)(=O)C3)cc1C,2%,/,-11%,9%,-6%,-25%
COc1ccc(S(=O)(=O)Cc2ccc(C(=O)NCC(OC)OC)o2)cc1,5%,5%,-4%,0%,3%,-17%
O=[N+]([O-])c1ccc(Sc2ncc3ccccn23)nc1,25%,-1%,6%,-6%,-2%,45µM*
COc1ccccc1CNC(=O)c1ccc2nc(CCc3ccccc3)oc2c1,/,/,/,/,1%,-8%
CCOc1ccc2nc(Cl)c(C3CC(c4ccco4)=NN3S(C)(=O)=O)cc2c1 (stereo not drawn),-2%,-1%,-1%,3%,-9%,32µM*
CC(=O)N1CCc2c(sc3nc(SCC(N)=O)n(-c4ccc(F)c(Cl)c4)c(=O)c23)C1,/,/,/,/,3%,-1%
